High-throughput results as filed in PubChem.
This excerpt belongs to a sample that is enriched for hits.
Tgondii IFNg: inhibitors of Toxoplasma gondii growth with IFN-gamma. 69,000 compounds, 3.8% hits. Toxoplasma gondii growth in IFN-gamma-treated host cells; stronger effect = lower value. AID 1259416. activity change, negative = inhibition, % (test concentration not listed); in the data active means activity change below about -70%, passing the limit was not always enough;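 further: host cells are HeLa cells infected with Toxoplasma gondii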
* = called active by the depositor; ! = not active in a repeat.

What do the screens show for `CN1CCC(CN2CCN(CCC(=O)Nc3cccnc3)CC2)CC1`?
Tgondii IFNg: -19.4

How did O=C(Nc1nc(-c2ccccc2F)cs1)C1CC(=O)N(Cc2ccncc2)C1 (stereo unspecified) do in these assays?
Tgondii IFNg: 7.6

Results for O=C(c1cc2cccnc2n(Cc2ccc(F)cc2)c1=O)N1CCCCCC1 ?
Tgondii IFNg: -12.0

What do the screens show for `O=c1[nH]c2ccc(NCC#Cc3ccccc3)cc2[nH]1`?
Tgondii IFNg: -83.5*

What do the screens show for `O=C(CN1CCC(n2nnc3cc(C(F)(F)F)ccc32)CC1)N1CCc2ccccc21`?
Tgondii IFNg: -81.4*

What do the screens show for `Cc1cc(C)c(S(=O)(=O)Nc2cccc(C(F)(F)F)c2)c(C)c1`?
Tgondii IFNg: 7.3

How did CCCCN(Cc1ccco1)C(=O)c1cc(C(C)=O)c(C)[nH]c1=O do in these assays?
Tgondii IFNg: 3.4

Results for CC(C(=O)NCC(C)(C)N1CCOCC1)N(c1ccccc1)S(C)(=O)=O (stereo unspecified) ?
Tgondii IFNg: 0.6

How did c1ccc2c(-c3cc(NC4CCNCC4)nc4[nH]ccc34)n[nH]c2c1 do in these assays?
Tgondii IFNg: -75.1*

What do the screens show for `Cc1cc(C(F)(F)F)nn1CC(=O)N1CCCC1c1ccc(F)cc1` (stereo unspecified)?
Tgondii IFNg: -77.9*

Results for O=C(c1cccc(CC2CCNCC2)c1)N1CCCC1c1ccccn1 (stereo unspecified) ?
Tgondii IFNg: 2.2

Results for O=C(Cn1ncc2c(N3CCOCC3)ncnc21)NCc1ccc(F)cc1F ?
Tgondii IFNg: -33.3

Results for O=C(CCC1Nc2c3ccccc3nc(=S)n2C1=O)NCc1cccc(Cl)c1 (stereo unspecified) ?
Tgondii IFNg: 5.9

Results for CSc1ccc(Cl)c(C(=O)Nc2ccc(-c3nc(Cn4cccn4)c(C)o3)cc2)c1 ?
Tgondii IFNg: -92.9*

How did O=C(Cc1ccc(F)cc1)N1CC[C@H]2[C@@H]1CCN2c1ncccn1 do in these assays?
Tgondii IFNg: 28.7

How did Cc1cccc(-c2nc(C)c(CCNC(=O)C(=O)Nc3ccc(C)c(F)c3)s2)c1 do in these assays?
Tgondii IFNg: 63.9

How did O=Cc1ccc(N2CCCCC2)cc1 do in these assays?
Tgondii IFNg: -2.7

What do the screens show for `COc1ccc(Cl)cc1C(=O)Nc1ccc(-c2nc(Cn3cccn3)c(C)o2)cc1`?
Tgondii IFNg: 78.8

Results for Nc1[nH]c(=O)ncc1F ?
Tgondii IFNg: -79.1*!

How did O=C(COc1cccnc1)N1CCC(c2n[nH]c(=O)n2Cc2ccccc2)CC1 do in these assays?
Tgondii IFNg: 4.7

What do the screens show for `C=CCCC(C)(O)C#CCN1CCCC1` (stereo unspecified)?
Tgondii IFNg: 29.8

Results for OCCNc1ccc(-c2ccc(F)cc2Cl)nn1 ?
Tgondii IFNg: 23.6

How did Cn1cc(S(=O)(=O)Nc2ccccc2N2CCOCC2)c(C(F)(F)F)n1 do in these assays?
Tgondii IFNg: -23.8

How did Cc1ccc(CN2CCCC3(CCN(CC4CC4)CC3)C2)cc1 do in these assays?
Tgondii IFNg: -13.1

How did Cc1ccc(-c2cn[nH]c2C2CCCN(C(=O)c3ccc[nH]3)C2)cc1 (stereo unspecified) do in these assays?
Tgondii IFNg: -91.9*

How did Cc1ccc(OCc2nc(Cc3nc(-c4ccccc4)oc3C)no2)cc1 do in these assays?
Tgondii IFNg: -63.4

What do the screens show for `O=c1n(Cn2nnc3ccccc32)nc(C(F)(F)F)c2cccn12`?
Tgondii IFNg: 70.3

How did CCOc1ccc(-c2nc3c(s2)CN(S(=O)(=O)c2ccc(F)cc2F)CC3)cc1 do in these assays?
Tgondii IFNg: 92.0

What do the screens show for `CCc1cnc(N2CCC3(CC2)CC(c2ccccc2)C(=O)N3)nc1` (stereo unspecified)?
Tgondii IFNg: -10.2

How did O=C1NN=CC1CCCNC(=S)Nc1cccc(C(F)(F)F)c1 (stereo unspecified) do in these assays?
Tgondii IFNg: 13.5

Results for CCC1CN(Cc2[nH]nc3cc(OC)ccc23)CCN1C(C)C (stereo unspecified) ?
Tgondii IFNg: 6.3

How did CCc1nc(OCC(=O)Nc2ccc(C(C)C)cc2)c2ccccc2n1 do in these assays?
Tgondii IFNg: 5.0

How did O=C(NC12CC3CC(CC(C3)C1)C2)c1cccnc1 do in these assays?
Tgondii IFNg: 6.0

Results for c1ccc(Nc2cccc3c(Nc4ccccc4)cccc23)cc1 ?
Tgondii IFNg: 14.4

What do the screens show for `CCc1cc(CN(C)Cc2ccc(-n3ccnc3)cc2)on1`?
Tgondii IFNg: 8.3

What do the screens show for `CCc1ccccc1S(=O)(=O)N1CCc2nc(CNC(=O)C3CCC3)n(C)c2C1`?
Tgondii IFNg: -83.6*

How did Cc1nn(-c2ccccc2)nc1C(=O)Nc1nc(-c2ccc(F)c(F)c2)cs1 do in these assays?
Tgondii IFNg: 16.4

What do the screens show for `Cc1cc(Cn2ccnc2-c2cc3ccc(F)cc3[nH]c2=O)on1`?
Tgondii IFNg: 7.0

What do the screens show for `FC(F)(F)c1ccc(C2=NCCO2)cc1`?
Tgondii IFNg: 24.8

What do the screens show for `CC(=O)OC[C@H]1O[C@@H](n2ccc(=O)[nH]c2=O)[C@H](OC(C)=O)[C@@H]1OC(C)=O`?
Tgondii IFNg: 2.8

Results for Cc1ocnc1C(=O)N1C[C@H]2OC(=O)N(CCc3cccc(Cl)c3)[C@H]2C1 ?
Tgondii IFNg: -0.6

What do the screens show for `COc1cccc(S(=O)(=O)N2CCCCN3[C@H](C2)[C@@H](c2ccc(C#CCC(C)C)cc2)[C@@H]3CO)c1`?
Tgondii IFNg: -33.4

Results for CC(C)CC(=O)Nc1ccc(S(=O)(=O)N2CCC3(CC2)Nc2cc(F)ccc2-n2cccc23)cc1 ?
Tgondii IFNg: -77.1*

What do the screens show for `Cc1cc(=O)oc2c(O)c(O)ccc12`?
Tgondii IFNg: 7.1

What do the screens show for `Cc1ccc(-c2coc(-c3ccc(NC(=O)Nc4ccc(F)cc4F)cc3)n2)cc1`?
Tgondii IFNg: 13.7

What do the screens show for `Cc1oc(-c2ccccc2)nc1CSc1nc2c(c(=O)[nH]1)CN(Cc1ccccc1)CC2`?
Tgondii IFNg: -36.3

What do the screens show for `O=C(Nc1cccnc1)N1CCC(Cc2cccc(Oc3ccc(C(F)(F)F)cn3)c2)CC1`?
Tgondii IFNg: -73.6*

What do the screens show for `COc1ccc(OC)c(NC(=O)N2CCc3nc(-c4ccccc4)sc3C2)c1`?
Tgondii IFNg: 12.7

Results for COc1ccc(S(=O)(=O)NC(C)c2nc(-c3ccncc3)n[nH]2)cc1 (stereo unspecified) ?
Tgondii IFNg: 62.7

Results for COC(=O)c1cc2n(n1)CCCN(C(=O)CC(=O)Nc1cccc(C)c1)C2 ?
Tgondii IFNg: 2.9

How did Cc1ccc(-c2nc(Cn3nnc(C(=O)Nc4ccccc4C)c3C)c(C)o2)cc1 do in these assays?
Tgondii IFNg: -88.5*

How did Cc1cc(NCC2CCCNC2)nc(N2CCCCC2)n1 (stereo unspecified) do in these assays?
Tgondii IFNg: -8.1

How did Cc1ccc(-c2nnc(-c3ccccc3)n2-c2ccc(C)cc2)cc1 do in these assays?
Tgondii IFNg: -3.0

How did CCN1C(=O)CCC12CCC(NC(=O)c1cccn1C)CC2 (stereo unspecified) do in these assays?
Tgondii IFNg: 184.5

Results for Cn1c(=O)c2c(nc(SCC(=O)Nc3nc(-c4cccs4)cs3)n2C)n(C)c1=O ?
Tgondii IFNg: -102.8*

Results for Cc1nn(C)c(Cl)c1S(=O)(=O)N1CCCC2(CCN(C)CC2)CC1 ?
Tgondii IFNg: 14.9

What do the screens show for `COc1ccc(CNC(=O)c2nc3c(s2)CCN(C(C)=O)CC3)cc1`?
Tgondii IFNg: -10.7

What do the screens show for `Cc1ccc(C)c(N2CCN(C(=O)CC3Nc4c5ccccc5nc(=S)n4C3=O)CC2)c1` (stereo unspecified)?
Tgondii IFNg: 4.9

Results for O=C(CCSc1ccccn1)c1ccc(Cl)cc1 ?
Tgondii IFNg: 25.3

What do the screens show for `CC(C)C[C@@H](CO)n1cc(-c2ccnc3ccccc23)nn1`?
Tgondii IFNg: -4.6
